Experimental data reported in PubChem BioAssay (Tox21).
Records with an inconclusive call do not appear. Entries that show only a call come without a potency. Some structures have more than one record in an assay (separate samples or runs), and their calls can disagree. The source made the active and inactive calls. Unless noted, calls follow the shape of the dose curve; as a rule, active = well fitted curve in the direction sought with a large enough effect in the repeat runs; inconclusive = weak or mixed curves; inactive = no such curve, though single readings can be large; an effect the other way counts as inactive or inconclusive.

Assays:
[1] = qHTS assay to identify small molecule agonists of the peroxisome proliferator-activated receptor delta (PPARd) signaling pathway - cell viability counter screen (AID 743211); also: nearly all actives have a fitted effect of over 55% in size
Procedure, shortened: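 PPARd-bla HEK293H cells (3000/well) were pre-incubated 5 h at 37 C, then exposed to compound for 17 h at 37 C. After 2 h with LiveBLAzer substrate, CellTiter-Glo was added to the same wells; luminescence read after 30 min at room temperature.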

[2] = molecular target: Peroxisome proliferator-activated receptor delta (Homo sapiens) (UniProt Q03181); assay: qHTS assay to identify small molecule agonists of the peroxisome proliferator-activated receptor delta (PPARd) signaling pathway (AID 743212; calls by dose curve)
Procedure, shortened: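 Read-out: beta-lactamase FRET fluorescence after 2 h room-temperature incubation with LiveBLAzer B/G substrate. Cells were HEK293H carrying a UAS-bla reporter for PPARd, treated at 37 C with DMSO-dissolved compounds.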

[3] = qHTS assay to identify small molecule antagonists of the peroxisome proliferator-activated receptor delta (PPARd) signaling pathway - cell viability counter screen (AID 743213); also: nearly all actives have a fitted effect of over 50% in size
Procedure, shortened: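 PPARd-bla HEK293H cells were treated with compounds plus agonist L165041 (300 nM final) for 17 h at 37 C. Viability was then read in the same wells by CellTiter-Glo luminescence after 30 min at room temperature.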

[4] = molecular target: Peroxisome proliferator-activated receptor delta (Homo sapiens) (UniProt Q03181); assay: qHTS assay to identify small molecule antagonists of the peroxisome proliferator-activated receptor delta (PPARd) signaling pathway (AID 743215; active = well fitted inhibition curve with a large enough effect in the signal ratio in the repeat runs, not every such curve was filed as active; the % refers to the signal ratio;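 also: cells stimulated with agonist L165041 at 300 nM final during compound exposure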; also: potency is read from the fitted curve at half-maximal effect)
Procedure, shortened: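 Agonist L165041 (300 nM final) added with compound to PPARd-bla HEK293H UAS-bla reporter cells; 17 h incubation at 37 C. Read-out: LiveBLAzer FRET substrate, 2 h at room temperature, fluorescence intensity.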

[5] = molecular target: Bile acid receptor (Homo sapiens) (UniProt Q96RI1); assay: qHTS assay to identify small molecule antagonists of the farnesoid-X-receptor (FXR) signaling pathway (AID 743217; active = well fitted inhibition curve with a large enough effect in the signal ratio in the repeat runs, not every such curve was filed as active; the % refers to the signal ratio)
Procedure, shortened: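 Antagonist mode: chenodeoxycholic acid at 50 uM final stimulates a UAS-driven beta-lactamase reporter in HEK 293T FXR-bla cells during 16 h, 37C compound exposure. Read-out is FRET substrate fluorescence after 2 h at room temperature.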

[6] = qHTS assay to identify small molecule agonists of the farnesoid-X-receptor (FXR) signaling pathway - cell viability counter screen (AID 743218); also: nearly all actives have a fitted effect of over 45% in size
Procedure, shortened: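 Viability counter screen in the same wells: CellTiter-Glo luminescence, 30 min room-temperature incubation, measured after the beta-lactamase read. Cells were GeneBLAzer FXR-UAS-bla HEK 293T, compound-treated 16 h at 37C.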

[7] = molecular target: Bile acid receptor (Homo sapiens) (UniProt Q96RI1); assay: qHTS assay to identify small molecule agonists of the farnesoid-X-receptor (FXR) signaling pathway (AID 743220; active = well fitted activation curve with a large enough effect in the signal ratio in the repeat runs, not every such curve was filed as active; the % refers to the signal ratio)
Procedure, shortened: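 FXR-UAS-bla HEK 293T cells carrying a UAS-driven beta-lactamase reporter were plated for 5 h at 37C/5% CO2, then exposed to DMSO-dissolved Tox21 10K compounds for 16 h at 37C. A LiveBLAzer B/G FRET substrate was loaded for 2 h at room temperature before fluorescence reading.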

[8] = qHTS assay to identify small molecule antagonists of the farnesoid-X-receptor (FXR) signaling pathway - cell viability counter screen (AID 743221; active = well fitted cell-killing curve with a large enough effect in the repeat runs, not every such curve was filed as active; also: nearly all actives have a fitted effect of over 50% in size)
Procedure, shortened: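 GeneBLAzer FXR-UAS-bla HEK 293T cells, compound plus chenodeoxycholic acid (50 uM final), 16 h at 37 C. CellTiter-Glo added to the same wells after the beta-lactamase read; luminescence read after 30 min at room temperature as viability.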

[9] = molecular target: Vitamin D3 receptor (Homo sapiens) (UniProt P11473); assay: qHTS assay to identify small molecule agonists of the vitamin D receptor (VDR) signaling pathway (AID 743222; calls by dose curve)
Procedure, shortened: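 Agonist mode, beta-lactamase reporter: fluorescence from LiveBLAzer B/G FRET substrate (2 h, room temperature) read after 16 h compound treatment at 37 C of VDR-bla cells, which were pre-incubated 4 h after seeding.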

[10] = molecular target: Vitamin D3 receptor (Homo sapiens) (UniProt P11473); assay: qHTS assay to identify small molecule antagonists of the vitamin D receptor (VDR) signaling pathway (AID 743223; active = well fitted inhibition curve with a large enough effect in the signal ratio in the repeat runs, not every such curve was filed as active; the % refers to the signal ratio)
Procedure, shortened: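 VDR-bla cells were treated with compound plus 3 nM final 1alpha,25-dihydroxyvitamin D3 for 16 h at 37C. Beta-lactamase reporter read by B/G FRET substrate fluorescence after 2 h at room temperature. qHTS format.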

[11] = qHTS assay to identify small molecule agonists of the vitamin D receptor (VDR) signaling pathway - cell viability counter screen (AID 743224); also: series mostly up to about 63 µM; nearly all actives have a fitted effect of over 50% in size
Procedure, shortened: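 Counter screen run in the same wells as the VDR-bla reporter assay: CellTiter-Glo luminescence, 30 min at room temperature, after 16 h compound treatment at 37C of cells pre-plated for 4 h.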

[12] = qHTS assay to identify small molecule antagonists of the vitamin D receptor (VDR) signaling pathway - cell viability counter screen (AID 743225); also: nearly all actives have a fitted effect of over 50% in size
Procedure, shortened: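 VDR-UAS-bla HEK 293T cells were plated and incubated 4 h at 37C, then dosed with compound plus 3 nM (final) 1-alpha,25-dihydroxyvitamin D3 for 16 h. After the 2 h beta-lactamase read, viability in the same wells was read as CellTiter-Glo luminescence after 30 min at room temperature.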

[13] = qHTS assay to identify small molecule agonists of the NFkB signaling pathway (AID 1159509; active = well fitted curve in the direction sought with a large enough effect in the signal ratio in the repeat runs, not every such curve was filed as active; the % refers to the signal ratio; also: series mostly up to about 61 µM)
Procedure, shortened: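 Beta-lactamase reporter assay run in quantitative high-throughput format on an NF-kB-responsive ME-180 line, with 5 hr compound treatment and a FRET-based blue/green fluorescence readout.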

[14] = qHTS assay to identify small molecule agonists of the NFkB signaling pathway - cell viability counter screen (AID 1159515; calls by dose curve; also: series mostly up to about 61 µM; nearly all actives have a fitted effect of over 55% in size)
Procedure, shortened: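 Read by CellTiter-Glo luminescence (30 min, room temperature) in the wells also used for the beta-lactamase FRET read. ME-180 NFkB-bla cells at 2,000 per well were plated overnight, then exposed to compound for 5 hr at 37 C.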

[15] = qHTS assay to identify small molecule agonists of the endoplasmic reticulum stress response signaling pathway - cell viability counter screen (AID 1159517; calls by dose curve)
Procedure, shortened: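 Steps: seed 1,500 ESRE-bla HeLa cells per well; incubate overnight at 37 C, 5% CO2; add compounds in DMSO for 5 hr; run FRET substrate 2 hr RT; add CellTiter-Glo, wait 30 min, read luminescence.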

[16] = qHTS assay to identify small molecule antagonists of the retinoid-related orphan receptor gamma (ROR-gamma) signaling pathway - cell viability counter screen (AID 1159520); also: nearly all actives have a fitted effect of over 50% in size
Procedure, shortened: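 Tet-on ROR gamma CHO cells were given compounds for 2 hr, then doxycycline hyclate at 1 uM final, and incubated 16 hr at 37 C. Viability was measured as ATP content by CellTiter-Glo luminescence.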

[17] = molecular target: Nuclear receptor ROR-gamma (Homo sapiens) (UniProt P51449); assay: qHTS assay to identify small molecule antagonists of the retinoid-related orphan receptor gamma (ROR-gamma) signaling pathway (AID 1159521; also: nearly all actives have a fitted effect of over 50% in size; also: potency is read from the fitted curve at half-maximal effect)
Procedure, shortened: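 Tet-on ROR-gamma CHO cells with ROR response element-luciferase reporter; compounds added 2 hr before 1 uM doxycycline induction, then 16 hr at 37 C. Antagonism scored as decreased ONE-Glo luminescence.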

[18] = qHTS assay to identify small molecule agonists of the AP-1 signaling pathway - cell viability counter screen (AID 1159525; calls by dose curve; also: nearly all actives have a fitted effect of over 55% in size)
Procedure, shortened: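 Same-well cytotoxicity counter screen of the Tox21 10K library in ME-180 cells. The readout is ATP-dependent luminescence after 5 h compound treatment. Data are normalised to DMSO and tetra n-octyl ammonium bromide controls.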

[19] = qHTS assay to identify small molecule agonists of the AP-1 signaling pathway (AID 1159526; calls by dose curve; also: potency is read from the fitted curve at half-maximal effect)
[20] = qHTS assay to identify small molecule agonists of the endoplasmic reticulum stress response signaling pathway (AID 1159516; active = well fitted activation curve with a large enough effect in the signal ratio in the repeat runs, not every such curve was filed as active; the % refers to the signal ratio)
Procedure, shortened: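 Ratiometric FRET readout (405 nm excitation; 460 and 530 nm emission) of a beta-lactamase gene driven by the ER stress response element, after 2 hr substrate loading. HeLa ESRE-bla cells were seeded overnight and treated with compounds for only 5 hr at 37 C.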

Sequence of Vitamin D3 receptor (Homo sapiens) (P11473 whole entry, looked up): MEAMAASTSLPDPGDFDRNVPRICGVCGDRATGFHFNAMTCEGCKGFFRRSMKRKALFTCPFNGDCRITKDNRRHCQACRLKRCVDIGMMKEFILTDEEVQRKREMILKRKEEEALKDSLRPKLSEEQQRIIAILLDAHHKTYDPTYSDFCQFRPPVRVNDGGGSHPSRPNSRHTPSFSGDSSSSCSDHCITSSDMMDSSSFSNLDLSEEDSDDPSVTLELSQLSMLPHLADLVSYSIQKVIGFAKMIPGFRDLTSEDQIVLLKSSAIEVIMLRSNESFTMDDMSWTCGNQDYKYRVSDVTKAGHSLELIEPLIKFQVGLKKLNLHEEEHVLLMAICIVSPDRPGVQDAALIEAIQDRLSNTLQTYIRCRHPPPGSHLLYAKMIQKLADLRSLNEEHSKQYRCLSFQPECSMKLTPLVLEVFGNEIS
Sequence of Bile acid receptor (Homo sapiens) (Q96RI1 whole entry, looked up): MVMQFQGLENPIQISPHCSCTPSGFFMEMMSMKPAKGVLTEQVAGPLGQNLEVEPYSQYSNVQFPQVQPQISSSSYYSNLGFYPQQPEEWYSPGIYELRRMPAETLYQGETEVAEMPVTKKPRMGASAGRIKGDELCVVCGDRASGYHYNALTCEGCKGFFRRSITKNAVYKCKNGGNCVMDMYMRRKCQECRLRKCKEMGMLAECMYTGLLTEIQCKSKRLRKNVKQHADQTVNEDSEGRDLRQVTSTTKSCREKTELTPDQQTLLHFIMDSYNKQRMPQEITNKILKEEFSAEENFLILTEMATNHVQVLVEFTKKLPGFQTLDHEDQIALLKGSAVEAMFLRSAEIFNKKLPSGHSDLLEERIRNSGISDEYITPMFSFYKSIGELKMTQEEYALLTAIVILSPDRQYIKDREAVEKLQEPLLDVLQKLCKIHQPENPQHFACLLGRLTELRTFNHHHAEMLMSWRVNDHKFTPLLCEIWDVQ
Sequence of Peroxisome proliferator-activated receptor delta (Homo sapiens) (Q03181 whole entry, looked up): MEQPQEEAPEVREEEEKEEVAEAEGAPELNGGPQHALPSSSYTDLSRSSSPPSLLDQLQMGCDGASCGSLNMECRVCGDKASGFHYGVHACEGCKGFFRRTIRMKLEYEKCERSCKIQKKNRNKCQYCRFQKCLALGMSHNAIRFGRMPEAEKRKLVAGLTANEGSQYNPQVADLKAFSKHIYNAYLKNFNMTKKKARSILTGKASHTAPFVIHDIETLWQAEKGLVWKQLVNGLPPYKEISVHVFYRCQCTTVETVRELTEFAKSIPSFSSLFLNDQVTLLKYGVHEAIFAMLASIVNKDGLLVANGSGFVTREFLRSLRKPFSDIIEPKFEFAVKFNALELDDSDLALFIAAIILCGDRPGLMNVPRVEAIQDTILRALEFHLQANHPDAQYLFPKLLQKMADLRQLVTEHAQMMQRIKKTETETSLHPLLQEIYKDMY

| Structure (SMILES) | outcome [1] | outcome [2] | outcome [3] | Potency [4] | outcome [5] | outcome [6] | outcome [7] | outcome [8] | outcome [9] | outcome [10] | outcome [11] | outcome [12] | outcome [13] | outcome [14] | outcome [15] | Potency [16] | Potency [17] | Potency [18] | Potency [19] | outcome [20] |
| --- | --- | --- | --- | --- | --- | --- | --- | --- | --- | --- | --- | --- | --- | --- | --- | --- | --- | --- | --- | --- |
| ClCc1cccnc1 | inactive | inactive | inactive | inactive | inactive | inactive | inactive | inactive | inactive | inactive | inactive | inactive | inactive | inactive | inactive | inactive | inactive | inactive | inactive | – |
| Clc1cccc(Cl)c1Cl | inactive | inactive | inactive | inactive | – | inactive | – | inactive | inactive | inactive | inactive | inactive | inactive | inactive | – | inactive | inactive | inactive | inactive | inactive |
| CCC(C)(CC)c1cc(NC(=O)c2c(OC)cccc2OC)on1 | inactive | inactive | inactive | 55.1 µM (active) and inactive | – | inactive | – | inactive | inactive | inactive | inactive | inactive | inactive | inactive | – | inactive | – | inactive | inactive | inactive |
| CC(C)(C)C(O)(CCc1ccc(Cl)cc1)Cn1cncn1 (stereo unspecified) | inactive | inactive | inactive | inactive | – | inactive | – | inactive | inactive | inactive | – | inactive | inactive | inactive | – | – | inactive | inactive | inactive | inactive |
| CN(C)[C@@H]1C(=O)C(C(N)=O)=C(O)[C@@]2(O)C(=O)C3=C(O)c4c(O)cccc4[C@@](C)(O)[C@H]3C[C@@H]12 | inactive | inactive | inactive | inactive | – | inactive | inactive | inactive | – | – | – | – | inactive | inactive | inactive | – | – | inactive | inactive | inactive |
| O=Cc1cccc(Oc2ccccc2)c1 | inactive | inactive | inactive | inactive | – | inactive | – | inactive | inactive | inactive | inactive | inactive | inactive | inactive | – | inactive | inactive | inactive | inactive | inactive |
| BrCCBr | inactive | inactive | inactive | inactive | – | inactive | – | inactive | inactive | inactive | inactive | inactive | inactive | inactive | – | – | inactive | inactive | inactive | inactive |
| CC(C)(Cl)Cl | inactive | inactive | inactive | inactive | – | inactive | – | inactive | inactive | inactive | – | inactive | inactive | inactive | – | inactive | – | inactive | inactive | inactive |
| OC(O)C(Cl)(Cl)Cl | inactive | inactive | inactive | inactive | inactive | inactive | inactive | inactive | – | – | inactive | inactive | inactive | inactive | – | – | inactive | inactive | inactive | inactive |
| Cn1cc(-c2ccccc2)c(=O)c(-c2cccc(C(F)(F)F)c2)c1 | inactive | inactive | inactive | inactive | – | inactive | – | inactive | – | – | inactive | inactive | inactive | inactive | inactive | – | inactive | inactive | inactive | inactive |
| CCC12COCN1COC2 | inactive | inactive | inactive | inactive | – | inactive | – | inactive | inactive | inactive | – | inactive | inactive | inactive | inactive | – | inactive | inactive | inactive | inactive |
| Cc1cccc([N+](=O)[O-])c1 | inactive | inactive | inactive | – | inactive | inactive | inactive | inactive | inactive | inactive | inactive | inactive | inactive | inactive | inactive | – | – | inactive | inactive | inactive |
| CN(N=O)c1ccccc1 | inactive | inactive | inactive | inactive | inactive | inactive | inactive | inactive | inactive | inactive | – | inactive | inactive | inactive | – | inactive | inactive | inactive | inactive | inactive |
| CCN(CC)CCO | inactive | inactive | inactive | inactive | – | inactive | – | inactive | – | – | inactive | inactive | inactive | inactive | – | – | inactive | inactive | inactive | inactive |
| CC(NC(C)(C)C)C(=O)c1cccc(Cl)c1 (stereo unspecified) | inactive | – | inactive | – | – | inactive | – | inactive | inactive | inactive | inactive | inactive | inactive | inactive | – | inactive | inactive | inactive | 36.8 µM (active) | inactive |
| CCN(CC)c1ccccc1 | inactive | – | inactive | – | inactive | inactive | inactive | inactive | inactive | inactive | inactive | inactive | inactive | inactive | inactive | – | inactive | inactive | inactive | inactive |
| O=S(=O)(c1ccc(O)cc1)c1ccc(O)cc1 | inactive | inactive | inactive | inactive | inactive | inactive | inactive | inactive | inactive | inactive | – | inactive | inactive | inactive | inactive | – | – | inactive | inactive | inactive |
| CCCC1COC(Cn2cncn2)(c2ccc(Cl)cc2Cl)O1 (stereo unspecified) | inactive | inactive | inactive | inactive | inactive | inactive | inactive | inactive | inactive | inactive | – | inactive | inactive | inactive | – | inactive | 43.3 µM (active) | inactive | inactive | inactive |
